Screen size: about 48,000 compounds; about 13,000 (27%) showed an effect of 50% or more. The list shows a part of the results.

In this test the test system is Wolbachia pipientis. The experiment in a line: Anti-Wolbachia Cell-Based Screen. The test is classed as functional. As to conditions: 5 µM. Also noted: scale not given: in the data most compounds retested in dose-response had high values.
For `N#Cc1ccccc1OCCN1CCN(C(=O)C2CCCC2)CC1`, the “Percent Effect” value stood at -2.024%.
For the molecule `CCc1nnc2n1CCN(C(=O)C(OC)c1ccccc1)C2` (stereo not given), the “Percent Effect” value was -1.714%.
With `CN(C)C(=O)N1CCOCC2(CCN(c3ncccn3)C2)C1.O=C(O)C(F)(F)F` (stereo not given), the “Percent Effect” value was -1.009%.
With `Cc1nnc(C(C)N2CCN(Cc3ccc(C(F)(F)F)cc3)CC2)o1` (stereo not given) the figure was 124.3%.
Then `CCN1CCN(CCNc2nc3ccc(C)cc3c(=O)n2C)CC1`, with 1.756%; and `CN(Cc1ccccc1)CC1(O)CCCN(CCC2CCCCC2)C1=O` (stereo not given), with -12.81%; and `CCn1ncnc1C1CC(=O)NCc2nc3ccccn3c21` (stereo not given), with -4.231%.
Regarding `Cc1cn(CCn2ccnc2-c2sccc2C)nn1`, the “Percent Effect” value is -12.56%.
Then `CCn1ccc2ccnc(CC3CN(C(=O)c4cnco4)C3)c21`, with 144.4%; and `COc1cc(C)sc1C(=O)N1CC(c2cccnc2)C1`, with -11.08%.
Then `CC(C)NC(=O)C(c1ccccc1)N1CCn2c(nnc2C2CC2)C1` (stereo not given), with 0.9151%.
For the molecule `CN(C)c1nc(N)nc(CN2CCCC2c2cccs2)n1` (stereo not given), the “Percent Effect” value came out at 99.23%.
Consider `NC(=O)c1c(NC(=O)CCCC(=O)O)sc2c1CCc1ccccc1-2`, for which the “Percent Effect” value was determined as 119.8%.
With `c1cnc(N2C[C@H](OCC3CCOCC3)[C@H]3COC[C@H]32)nc1` the figure was -13.81%; with `CNC(=O)c1cc2c(nc1NCC(C)C)CCN(S(=O)(=O)N(C)C)CC2`, -14.23%.
Then `CO[C@H]1CN(C(=O)c2ccc3c(c2)OCO3)[C@@H]2COC[C@H]12`, with -7.485%; and `Cc1nc(CN2CCCC(CCc3c(F)cccc3F)C2)c[nH]1` (stereo not given), with 27.92%.
Regarding `CNC(=O)c1cccc(CN2CCN(C3=NCC(C)(C)S3)CC2)c1`, the “Percent Effect” value was determined as 103.7%.
Then `CC1CCN(S(=O)(=O)NCC2CCOc3ccccc3C2)CC1` (stereo not given), with -7.362%.
On to `CCc1ocnc1C(=O)N1CCC(C2CCN(c3ncccn3)CC2)C1` (stereo not given), for which the “Percent Effect” value is listed as -3.497%.
Then `CN(CC(=O)N1CCCC1Cn1cccn1)c1cnccn1` (stereo not given), with -3.712%; and `CC(=O)N(Cc1noc(C2CC2)n1)C1CCN(Cc2cccnc2)C1` (stereo not given), with 56.34%; and `Cc1nc(CN2CCCC(NCc3nc4ccccc4s3)C2)no1` (stereo not given), with 116.1%.
Then `CCCN(CCc1ccccn1)C(=O)CCc1cnn(C)c1`, with 95.46%; and `COCCN1C(=O)CC[C@]12CC[C@@H](NCc1nccs1)CC2.O=C(O)C(F)(F)F`, with -1.329%.
Then `CCOC(=O)C1CCN(C(=O)CN2CCCC2Cc2ccccc2)CC1` (stereo not given), with -0.766%.
`CCCN(CC(=O)NC)C(=O)c1ccc(-c2ccsc2)nc1C`: the “Percent Effect” value was -3.974%.
As to `CC[C@H](C)[C@H](NC(=O)c1ccccc1-n1cnnn1)C(=O)OC`, the “Percent Effect” value is on record as 39.09%.
Then `CS(=O)(=O)NCc1ncn2c1CN(C(=O)CC1CCCC1)CCC2`, with -15.27%; and `NC(=O)Cn1ccnc1C1CCCN(Cc2nc3ccccc3s2)C1` (stereo not given), with 1.02%.
With `c1nc(N2CCCCC2Cn2cncn2)c2ccsc2n1` (stereo not given) the figure was 0.5498%; with `Cn1c(NC(=O)CNC(=O)C2CC2)nc2cc(Cl)ccc21`, -0.3531%.
Then `CC(C)OCCC(=O)NCCC(=O)N1CCN(c2ccccn2)CC1`, with 105.6%; and `O=C(Cn1ccnc1)N1C[C@@H]2CC[C@H](Oc3ccccc3F)[C@@H]2C1`, with 91.22%.
Consider `CC(C)(C)c1cc(CN2CCOC(CN)C2)n[nH]1` (stereo not given), for which the “Percent Effect” value was -6.517%.
Then `COc1cccnc1NC(=O)c1ccc(COCC(F)(F)F)cc1`, with 77.14%.
Then `CN(C)c1nccc(NC(=O)c2ccncc2)n1`, with 2.726%; and `CN1C(=O)CCC12CCN(S(=O)(=O)c1ccccc1)CC2`, with -37.9%.
With `CC(Sc1nc(N)cc(N)n1)c1nc(C(C)(C)C)no1` (stereo not given), the “Percent Effect” value turned out to be 6.059%.
For `O=C1NCCCc2[nH]c(-c3nc(C4CCCCC4)no3)nc21`, the “Percent Effect” value is on record as 4.619%.
Then `N[C@@H]1CC[C@H](C(=O)NCCn2cc(Cl)cn2)C1`, with -5.887%; and `Cc1cc(CN(C)C(=O)CN2CC3(CCNCC3)OC2=O)n(C)n1`, with -5.459%.
Then `COc1c(C)cnc(CN(C)C(=O)c2ccccc2O)c1C`, with -2.97%; and `CN(C)c1ncc(-c2ccc(NC(=O)[C@@H]3CCCCN3)cc2)cn1`, with 109.4%.
With `OCc1ccc(CNc2ccccc2CN2CCC(O)CC2)o1` the figure was -5.459%.
In the case of `O=C1CCc2cc(OCCN3CCc4cncnc4C3)ccc2N1`, the “Percent Effect” value came to 28.97%.
For `COCc1n[nH]c2c1CN(Cc1ccccn1)C2.O=C(O)C(F)(F)F`, the “Percent Effect” value is given as -21.53%.
On to `Cn1cc(-c2nc(CN3CCOC(Cn4cccn4)C3)cs2)cn1` (stereo not given), for which the “Percent Effect” value is reported as 14.65%.
With `O=C1C(NCc2nnc3n2CCCC3)CCN1CC(F)(F)F` (stereo not given), the “Percent Effect” value is on record as -0.8085%.
With `CS(=O)(=O)NCc1noc2c1CN(C(=O)C1CCC1)CC2` the figure was 102.9%.
With `O=C(NCc1cccnc1)C1CN(c2cnc3ccccc3n2)CCN1` (stereo not given) the figure was -3.228%; with `O=C(O)C(F)(F)F.O=C(c1cscn1)N1CC[C@@H]2[C@@H]1CCN2CC1CCOC1` (stereo not given in full), 116.3%; with `CCn1nc(C)c2nnn(CC(=O)Nc3c(C)cccc3C)c(=O)c21`, 15.34%.
Then `Cc1nc2c(c(N3CCN(c4ncccc4C(N)=O)CC3)n1)CCNC2`, with -20.98%.
As for `CC(C)c1cc(C(=O)N[C@H]2CN(C3CCOCC3)C[C@@H]2C2CC2)no1`, the “Percent Effect” value is given as -8.943%.
With `CC(C)[C@H](NC(=O)NC1CCS(=O)(=O)C1)C(=O)Nc1cccnc1` (stereo not given in full), the “Percent Effect” value worked out at 9.774%.
Then `Cc1nn(C)c2nc(N(Cc3ccccn3)CC3CCCO3)sc12` (stereo not given), with -1.375%.
Then `COc1cc(CCC(=O)N2CCC(c3cnccn3)CC2)on1`, with 147.9%.
With `C1CCC(NCCN2CCOCC2)C1` the figure was -5.882%; with `CCOC(=O)N1CCN(CC(=O)Nc2ccc(F)cc2Cl)CC1`, -11.41%.
As for `CN(CC1(CO)CCC1)c1nc2c(c(=O)[nH]1)Cc1ccccc1OC2`, the “Percent Effect” value is reported as 9.578%.
Consider `Cc1nc(C)c(S(=O)(=O)NC(=O)c2ccsc2)s1`, for which the “Percent Effect” value is 101.1%.
Then `Cc1cc(Nc2cnccn2)cc(C2CCCN2)n1` (stereo not given), with 103.5%; and `Cc1cccc(CN2CCC(c3nnsc3S(C)(=O)=O)CC2)n1`, with 122.9%; and `CS(=O)(=O)CCC(=O)N1CCC(c2ccc(F)c(F)c2)CC1`, with -5.239%.
With `CC(NC(=O)c1cc(C(C)C)[nH]n1)C(=O)Nc1ccccc1` (stereo not given) the figure was -6.667%; with `COc1ccccc1OCC(=O)N1C[C@@H]2CN(C)CCO[C@@H]2C1.O=C(O)C(F)(F)F`, -10.13%; with `O=C(c1ccc(O)nc1)N1CCN(C(=O)c2ccc(F)cc2F)CC1`, -4.376%.
With `Cc1ccnn1CC(=O)Nc1cc(-c2ccncc2)[nH]n1` the figure was -6.833%; with `CCNc1ccnc(N2Cc3cnn(Cc4ccc(F)cc4)c3C2)n1`, -10.41%.
In the case of `CC1CCCCN1CCNC(=O)NCc1ccc(C#N)cc1F` (stereo not given), the “Percent Effect” value is recorded as 4.831%.
Then `CCNC(=O)N1CC[C@@H](CC(=O)O)[C@@H](CC2=NCCc3ccccc32)C1`, with 7.982%; and `Fc1ccc(CN2CCCC2Cn2cccn2)c2ncccc12` (stereo not given), with -3.711%.
In the case of `Cc1ccccc1C(=O)Nc1ccc(OC2CCN(C)CC2)cc1`, the “Percent Effect” value is -1.73%.
With `COc1cc(N2CCC3(CC2)CC(N2CCOCC2)CO3)ncn1` (stereo not given) the figure was -10.74%; with `Cc1ncsc1CNC(=O)CCN1CCN(c2ccccn2)CC1`, -8.127%.
With `Cn1ccc(C(=O)NC2CCC23CCN(Cc2ccc(F)cc2)CC3)c1.O=C(O)C(F)(F)F` (stereo not given) the figure was 104.6%; with `COc1cc(C)c(CNC(C)c2csc(C3CC3)n2)cc1OC` (stereo not given), 30.24%; with `CC(C)CC(CCO)CNC(=O)N1CC(C)(C)C1(C)C` (stereo not given), -21.83%.
With `OC1(CN2CCCC2)COCCN(c2nnc(-c3ccccc3)s2)C1` (stereo not given) the figure was -13.1%; with `COCCN(CCOC)C(=O)c1cccc(Cn2nc(C)cc2C)c1`, -2.572%; with `COC(=O)CCNC(=O)c1nnn(-c2ccccc2)c1C(F)(F)F`, -9.818%.
With `Cc1c(C(C)NC2CSCCSC2)cnn1-c1ccc(F)cc1F` (stereo not given), the “Percent Effect” value is listed as -0.1798%.
With `Cc1nn(C)c(C)c1C1COCCN1C(=O)CCc1ccccc1` (stereo not given) the figure was 95.59%; with `Cc1cc(C2CCCN2Cc2cc(=O)n(C)c(=O)n2C)on1` (stereo not given), -9.858%.
Then `CC1=NN(c2ccc(C(=O)N3CCCC(n4ccnc4)C3)cc2)CC1` (stereo not given), with -6.024%.
Then `CC(C)c1nc2c(n1C)CCN(CC(=O)Nc1ccncc1)C2`, with 127.6%; and `c1ccc(-c2noc(CN3CCC(c4ccn[nH]4)CC3)n2)cc1`, with 3.848%; and `CCOC(=O)c1sc(NC(=O)C(C)C)c(C#N)c1C`, with 157.4%.
In the case of `CC(C)OCCN1CCC(Nc2ncccn2)CC1`, the “Percent Effect” value is listed as 110.1%.
Then `COCCN1CCc2ncnc(NC(C)C)c2CC1.O=C(O)C(F)(F)F`, with 87.2%.
Then `CN1C[C@@H](C(=O)NCC(F)(F)F)[C@@]2(CCc3ccccc3C(=O)N2)C1`, with 103.7%.
Turning to `Cl.NCC(=O)N1CCC(c2ccnc(Nc3cc(C(F)(F)F)ccn3)n2)C1` (stereo not given), the “Percent Effect” value was found to be 119.4%.
With `Cc1n[nH]c(C)c1CCNC(=O)C1CCCN(CC(N)=O)C1` (stereo not given) the figure was -16.53%.
For `FC(F)(F)c1csc(N2CCN(Cc3ccccn3)CC2)n1`, the “Percent Effect” value came out at 72.86%.
Then `CCc1nnc(CN(C)c2nccc(CCC(F)(F)F)n2)o1`, with -5.519%; and `O=C(c1ccc(-n2ccnc2)nc1)N1CCCC(n2cccn2)C1` (stereo not given), with -14.33%; and `Cc1ccccc1OCCC(=O)OC(C)C(=O)Nc1sccc1C(N)=O` (stereo not given), with 15.81%.
With `O=C(c1cccc2c1OCO2)N1CCCC1Cn1cccn1` (stereo not given) the figure was -0.6849%; with `O=C(NCCN1CCCCCC1=O)c1n[nH]c(=O)c2ccccc12`, -2.472%; with `O=C(NCCNC(=O)C1CCN(c2ncccn2)CC1)c1ccoc1`, -1.676%.
On to `CC(C)c1nc2c(n1C)CCN(CC(=O)Nc1ccc(Cl)cn1)C2`, for which the “Percent Effect” value is 6.553%.
Then `COCCN1CCO[C@@H]2CN(C(=O)NCc3ccccc3)CC[C@@H]2C1.O=C(O)C(F)(F)F`, with -7.267%; and `Cc1ccsc1S(=O)(=O)N1CCc2c(c(C(=O)O)nn2CC2CC2)C1`, with -2.186%; and `COc1nn(C)c2c1CCCN(C(=O)c1cccc3cccnc13)C2.O=C(O)C(F)(F)F`, with 97.34%.
Then `CCC(=O)N1CCCCC1c1nc(O)c2c(n1)CN(C(C)=O)CC2` (stereo not given), with 111%.
For the molecule `Cc1ccc(N2CCC3(CCN(C(=O)C4CCOC4)CC3)CC2)nn1` (stereo not given), the “Percent Effect” value is -12.92%.
As for `Cc1nc(CO[C@H]2CN(C(=O)c3ccc[nH]3)[C@@H]3COC[C@H]23)cs1.O=C(O)C(F)(F)F`, the “Percent Effect” value was -0.1564%.
With `COc1cc(OC)c(CNC(=O)NCC(=O)N2CCCC2)c(OC)c1` the figure was 0.1885%.
Then `O=C(CSc1ccccc1)N1C[C@H]2CC[C@@H]1CN(Cc1ccncc1)C2`, with -7.761%.

(Values after ChEMBL document CHEMBL3988442, “University of Dundee, Small-Polar-MMV Screening Library” (2021).)
